A number with no mark means an inactive call. For some of these results: Potency and affinity values are given separately. Activity calls are given as the source filed them. How the calls were made is not given here.
Tests used:
[1] = Ebola virus entry assay, green fluorescence channel
[2] = Ebola virus entry assay, blue channel fluorescence
[3] = Ebola virus entry assay, ratio channel
[4] = Ebola virus entry assay, reporter ratio channel; Channel type: primary
Wherever efficacy is given: 0% is about no effect.

Q: What does the source list for `CN(C)CC/C=C1\c2ccccc2Sc2ccc(Cl)cc21`?
A: efficacy [1]: -98.3%; AC50 [2]: 3.16 µM (active); AC50 [3]: 3.16 µM (active); AC50 [4]: 3.16 µM (active)

Q: With `CN1CCC(=C2c3ccccc3CCc3sccc32)CC1` as the compound, how does the efficacy [1] read?
A: Its efficacy is 69.4%.

Q: What about the AC50 [2] of the same compound?
A: Its AC50 is 8.91 µM (active).

Q: What about the AC50 [3] of the same compound?
A: The AC50 was 8.91 µM (active).

Q: What about the AC50 [4] of the same compound?
A: The AC50 was 8.91 µM (active).

Q: For `CC(C(O)c1ccccc1)N(C)CCOC(c1ccccc1)c1ccccc1` (centres undefined), which efficacy [1] is on record?
A: The efficacy was 65%.

Q: What about the AC50 [2] of the same compound?
A: The AC50 was 3.16 µM (active).

Q: And the AC50 [3]?
A: Its AC50 is 2.82 µM (active).

Q: What about the AC50 [4] of the same compound?
A: Its AC50 is 2.82 µM (active).

Q: Which efficacy [1] does the source give for `CN1C[C@H](C(=O)N[C@]2(C)O[C@@]3(O)[C@@H]4CCCN4C(=O)[C@H](Cc4ccccc4)N3C2=O)C[C@@H]2c3cccc4[nH]cc(c34)C[C@H]21` here?
A: The efficacy was 95.4%.

Q: And the AC50 [2]?
A: Its AC50 is 28.2 µM (active).

Q: And the AC50 [3]?
A: Its AC50 is 17.8 µM (active).

Q: And the AC50 [4]?
A: The AC50 was 17.8 µM (active).

Q: Which efficacy [1] does the source give for `CN1CCN(C2Cc3ccccc3Sc3ccc(Cl)cc32)CC1` (centres undefined) here?
A: Its efficacy is 95.7%.

Q: And the AC50 [2]?
A: Its AC50 is 5.01 µM (active).

Q: And the AC50 [3]?
A: The AC50 was 5.01 µM (active).

Q: What about the AC50 [4] of the same compound?
A: Its AC50 is 5.01 µM (active).

Q: Which results are given for `N/C(=N\N=C\c1ccc(Cl)cc1)N/N=C/c1ccc(Cl)cc1`?
A: efficacy [1]: -188%; AC50 [2]: 39.8 µM (active); outcome [3]: inactive; AC50 [4]: 39.8 µM (active)

Q: With `COc1ccc2cc1Oc1ccc(cc1)C[C@H]1c3c(cc4c(c3Oc3cc5c(cc3OC)CCN(C)[C@@H]5C2)OCO4)CCN1C` as the compound, how does the efficacy [1] read?
A: The efficacy was 73.2%.

Q: And the AC50 [2]?
A: Its AC50 is 1.12 µM (active).

Q: What about the AC50 [3] of the same compound?
A: The AC50 was 1.12 µM (active).

Q: What about the AC50 [4] of the same compound?
A: The AC50 was 1.12 µM (active).

Q: Which efficacy [1] does the source give for `CN(C)CCCN1c2ccccc2Sc2ccc(C(F)(F)F)cc21` here?
A: Its efficacy is -67.9%.

Q: What about the AC50 [2] of the same compound?
A: The AC50 was 3.16 µM (active).

Q: What about the AC50 [3] of the same compound?
A: Its AC50 is 2.82 µM (active).

Q: And the AC50 [4]?
A: Its AC50 is 2.82 µM (active).

Q: For `CN1CCC(=C2c3ccccc3Sc3ccccc32)CC1`, which efficacy [1] is on record?
A: The efficacy was 61.5%.

Q: What about the AC50 [2] of the same compound?
A: The AC50 was 8.91 µM (active).

Q: And the AC50 [3]?
A: Its AC50 is 5.01 µM (active).

Q: And the AC50 [4]?
A: The AC50 was 5.01 µM (active).

Q: Which efficacy [1] does the source give for `O[C@@H](COc1cccc2ncccc12)CN1CCN(C2c3ccccc3[C@@H]3[C@H](c4ccccc42)C3(F)F)CC1` (some centres undefined) here?
A: The efficacy was 34.8%.

Q: And the AC50 [2]?
A: Its AC50 is 10 µM (active).

Q: And the AC50 [3]?
A: The AC50 was 10 µM (active).

Q: What about the AC50 [4] of the same compound?
A: Its AC50 is 10 µM (active).

Q: What does the source list for `CC(Oc1c(Cl)cccc1Cl)C1=NCCN1` (centres undefined)?
A: efficacy [1]: 76.8%; AC50 [2]: 39.8 µM (active); outcome [3]: inactive; AC50 [4]: 39.8 µM (active)

Q: With `CC(=O)NC(Cc1ccccc1)C(=O)O` (centres undefined) as the compound, how does the efficacy [1] read?
A: Its efficacy is 29.9%.

Q: And the outcome [2]?
A: The outcome was “inactive”.

Q: What about the outcome [3] of the same compound?
A: The outcome was “inactive”.

Q: What about the outcome [4] of the same compound?
A: Its outcome is “inactive”.

Q: For `CN1CCC(OC(c2ccccc2)c2ccccc2)CC1`, which efficacy [1] is on record?
A: The efficacy was 74.4%.

Q: And the AC50 [2]?
A: The AC50 was 14.1 µM (active).

Q: What about the AC50 [3] of the same compound?
A: Its AC50 is 10 µM (active).

Q: And the AC50 [4]?
A: The AC50 was 10 µM (active).

Q: Which efficacy [1] does the source give for `CNCCC(Oc1ccccc1OC)c1ccccc1` (centres undefined) here?
A: The efficacy was 84.9%.

Q: What about the AC50 [2] of the same compound?
A: Its AC50 is 22.4 µM (active).

Q: And the AC50 [3]?
A: The AC50 was 17.8 µM (active).

Q: And the AC50 [4]?
A: Its AC50 is 17.8 µM (active).

Q: Which efficacy [1] does the source give for `CCOC(=O)COc1ccc2c(C)c(CCN(CC)CC)c(=O)oc2c1Cl` here?
A: Its efficacy is 158%.

Q: And the AC50 [2]?
A: The AC50 was 28.2 µM (active).

Q: What about the AC50 [3] of the same compound?
A: Its AC50 is 25.1 µM (active).

Q: What about the AC50 [4] of the same compound?
A: Its AC50 is 25.1 µM (active).

Q: What does the source list for `COc1cccc(N(C)C(=S)Oc2ccc3c(c2)CCCC3)n1`?
A: efficacy [1]: 84.1%; AC50 [2]: 17.8 µM (active); AC50 [3]: 28.2 µM (active); AC50 [4]: 28.2 µM (active)
